High-throughput results deposited in PubChem BioAssay by several laboratories.
FBA Mtb inh: Mtb FBA enzyme inhibitors, primary screen, biochemical, fluorescence, strain H37Rv; Fructose-bisphosphate aldolase (Mycobacterium tuberculosis (strain ATCC 25618 / H37Rv)), …; AID 588726, 2011; inhibition, % at 1 µM; 360,000 compounds, 2.3% hits; purified M. tuberculosis FBA, fluorescence read-out;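 also: 0% = vehicle and 100% = reference inhibitor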
Rv3671c inh: Rv3671c serine protease inhibitors, primary screen, biochemical, fluorescence polarization, M. tuberculosis H37Rv | P9WHR9 | inhibition, % at 5.96 µM | 320,000 compounds, 0.048% hits; in the data active = inhibition above about 38%;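 also: extracellular domain of Rv3671c used as enzyme; 0% = enzyme with DMSO and 100% = no enzyme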
GDH-TPI counter-1: GDH-TPI coupling enzyme inhibitors, primary screen, artefact control for M. tuberculosis FBA inhibitor project, biochemical, absorbance, full deck; GDH-TPI coupled enzyme counterscreen, NADH absorbance; inhibition, % at 4.8 µM; 360,000 compounds, 1.2% hits; AID 588335, 2011; in the data active = inhibition above about 30%;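 also: 0% = DMSO wells and 100% = wells lacking the enzyme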
Mtb UGM inh: M. tuberculosis UGM enzyme inhibitors, primary screen, biochemical, fluorescence polarization, single point; AID 504406, 2011; purified UGM, fluorescence polarization probe displacement; 320,000 compounds, 0.06% hits; inhibition, % at 10 µM; in the data active = inhibition above about 10%, passing the limit was not always enough
Target sequence (P9WIQ1 whole entry, looked up): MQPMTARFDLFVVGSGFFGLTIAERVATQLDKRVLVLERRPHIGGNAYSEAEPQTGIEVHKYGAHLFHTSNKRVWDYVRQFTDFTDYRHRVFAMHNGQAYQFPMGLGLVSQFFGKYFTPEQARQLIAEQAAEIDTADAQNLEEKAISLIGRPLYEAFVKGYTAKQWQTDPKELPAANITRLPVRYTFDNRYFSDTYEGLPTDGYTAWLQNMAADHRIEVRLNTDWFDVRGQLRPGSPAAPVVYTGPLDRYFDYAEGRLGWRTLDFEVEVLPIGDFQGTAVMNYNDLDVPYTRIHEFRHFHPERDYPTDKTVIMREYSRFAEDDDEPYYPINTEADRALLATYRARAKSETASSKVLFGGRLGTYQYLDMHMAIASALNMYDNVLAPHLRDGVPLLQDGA
Mtb FBA inh conf: M. tuberculosis aldolase blockers, biochemical, fluorescence, strain H37Rv, confirmation; shares compounds with FBA Mtb inh; purified M. tuberculosis FBA, fluorescence read-out; inhibition, % at 1 µM; 5,600 compounds, 78% hits;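 also: 0% = vehicle wells and 100% = reference inhibitor wells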
GDH-TPI counter-2: GDH-TPI coupling enzyme inhibitors, artefact control for M. tuberculosis FBA inhibitor project, biochemical, fluorescence, high throughput; inhibition, % at 1 µM; 5,600 compounds, 81% hits; shares compounds with FBA Mtb inh; GDH-TPI coupled enzyme counterscreen; in the data active = inhibition above about 10%
GDH-TPI DR: GDH-TPI coupling enzyme inhibitors, dose response, artefact control for M. tuberculosis FBA inhibitor project, biochemical, fluorescence, IC50 | shares compounds with FBA Mtb inh | GDH-TPI coupled enzyme assay, artifact counterscreen | IC50, µM | 170 compounds, 79% hits | AID 652145, 2013; call rule not given here
* hit, by the source's call; . = no result shown; + = active, no number. A selection: hits, their analogues and other compounds. The true share with any hit is near 3.5%. Rule as the data show it, unless noted: active = inhibition above about 27%; inactive = the rest.

SMILES | FBA Mtb inh | Rv3671c inh | GDH-TPI counter-1 | Mtb UGM inh | Mtb FBA inh conf | GDH-TPI counter-2 | others
N#CC(C#N)=C1NC(N)=C(C#N)C(c2ccccc2)=C1C#N | 71* | -7 | 33* | 4 | 86* | 74*
CCC1Oc2ccc(C)cc2N(CC(=O)NCC2CCCO2)C1=O (configuration not stated) | 0 | 8 | -5 | 1 | . | .
CC[C@]12c3[nH]c4cc(-c5ccco5)ccc4c3CCN1C(=O)[C@@H](CC(=O)NC(C)(C)C)C[C@@H]2C(=O)N1CCN(C(=O)C2CC2)CC1 | 27* | . | 15 | . | 63* | 52*
O=C(COC(=O)c1ccccc1NCCO)NCCC1=CCCCC1 | 63* | 6 | 3 | -2 | 175* | 130*
Cc1cc(NC(=O)CS(=O)(=O)Cc2ccccc2)no1 | 1 | 0 | 5 | -3 | . | .
Cc1coc2c1c(C)cc1oc(=O)c(CC(=O)NCCCCCC(=O)O)c(C)c12 | 62* | 3 | 2 | -1 | + | 175*
O=C(Nc1ccc2oc(-c3ccccc3F)nc2c1)c1cncc(Br)c1 | 1 | 5 | 11 | -2 | . | .
CC(C)N(Cc1ccccc1)C(=O)CN1C(=O)NC(Cc2ccccc2)(c2ccccc2)C1=O (configuration not stated) | 1 | -2 | 5 | 2 | . | .
O=C(NCCc1ccccn1)c1cncc(Br)c1 | 0 | -6 | -8 | -1 | . | .
COc1ccc(OC)c(NCc2nnc(-c3ccccc3)o2)c1 | -1 | . | -13 | -1 | . | .
CCOc1cc(-c2cc(-c3ccc(N)cc3)nc(N)c2C#N)ccc1O | 29* | 4 | 29 | 3 | 52* | 45*
Oc1ccc2ccccc2c1CNc1cnc2ccccc2c1 | 50* | -1 | 30 | 2 | -5 | -6
CS(=O)(=O)Nc1ccc(-c2cnc3cccnn23)cc1 | 7 | . | 14 | . | . | .
COC(=O)c1cc(-c2c(C)oc3cc(OC(C)C)ccc3c2=O)c(C)o1 | 0 | -1 | 10 | -1 | . | .
O=C1CCC(C(=O)OCc2nnc(-c3ccc(Cl)cc3)o2)=NN1 | 1 | 0 | 3 | 0 | . | .
COc1ccc(OC(=O)OCc2ccccc2)cc1 | -3 | . | 5 | . | . | .
N#Cc1nc(-c2cccs2)oc1N1CCN(Cc2ccccc2)CC1 | 51* | -11 | 27 | 0 | 12 | 6 | GDH-TPI DR=1.8*
Cc1ccccc1OCCC(=O)Nc1ccc2c(C)cc(=O)oc2c1 | 95* | -10 | 11 | 1 | 183* | 153*
CCOC(=O)CC1(CC(=O)OCC)NC(=O)c2c(C)sc(C(=O)OCC)c2N1 | 31* | 1 | 14 | 1 | 5 | 3
Cc1ccc(-c2nc3c(c(=O)[nH]c(=O)n3Cc3ccccc3)n2C)s1 | . | -17 | . | 0 | . | .
CSc1ccc(S(=O)(=O)N(CC(=O)NCc2ccccn2)c2ccc(C)cc2)cc1 | 77* | -4 | -3 | -2 | 181* | 141*
CC(C)n1c(NCCO)nc2ccccc21 | -4 | 8 | -6 | 0 | . | .
CCN1C[C@]2(COC(=O)c3ccccc3N)CC[C@H](OC)C34[C@@H]5C[C@H]6[C@H](OC)[C@@H]5[C@](O)(C[C@@H]6OC)[C@@](O)([C@H]13)[C@@H](OC)[C@@H]42 | 43* | 7 | 2 | 2 | 59* | 39*
O=[N+]([O-])c1ccc(N2CCN(c3ccc(F)cc3)CC2)cc1 | 6 | 5 | 15 | 2 | . | .
COc1cc([C@H]2OC[C@H]3[C@@H]2CO[C@@H]3c2ccc(O[C@H]3O[C@H](CO)[C@@H](O)[C@H](O)[C@H]3O)c(OC)c2)ccc1O[C@@H]1O[C@H](CO)[C@@H](O)[C@H](O)[C@H]1O | 6 | 2 | 9 | -1 | . | .
O=C(NC(=S)Nc1ccc2[nH]c(=O)[nH]c2c1)c1ccccc1[N+](=O)[O-] | -1 | 0 | -1 | -1 | . | .
Cc1cc(=O)oc2cc(OC(C)C(=O)O)c(Cl)cc12 (configuration not stated) | 32* | -15 | 9 | 1 | 3 | 4
COc1ccc2oc(C(=O)OCC(=O)N3CCC(C)CC3)c(C)c2c1 | 44* | -8 | 12 | -3 | 9 | 1
COc1ccc2oc(=O)c(C(=O)NCC3CCCO3)cc2c1 (configuration not stated) | 64* | 0 | 15 | -1 | 79* | 59*
